Inconclusive results are not listed. Unmarked numbers belong to inactive results. The source made the active and inactive calls. Calls come from the whole dose curve; as a rule, active = well fitted curve in the direction sought with a large enough effect in the repeat runs; inconclusive = weak or mixed curves; inactive = no such curve, though single readings can be large; an effect the other way counts as inactive or inconclusive.

The target of assay [1] is Cytochrome P450 2D6 (Homo sapiens) (UniProt P10635). Nature of the assay: Cytochrome P450 Family 2 Subfamily D Member 6 (CYP2D6) small molecule antagonists: luciferase reporter qHTS assay (AID 1671196). Note: nearly all actives have a fitted effect of over 50% in size. Note: potency is the fitted concentration of half-maximal effect. Conditions: P450-Glo CYP2D6 enzyme assay, luciferin luminescence, 1 h; series mostly up to 115 µM. In outline: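 Room-temperature luminescent CYP2D6 activity assay: compound preincubated 10 min with enzyme–substrate mix, NADPH-initiated reaction 1 h, detection reagent 20 min before reading.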
In general terms: A reporter such as luciferase makes a cellular process visible.

Assay [2] has as its target Cytochrome P450 2C19 (Homo sapiens) (UniProt P33261). Briefly: Cytochrome P450 Family 2 Subfamily C Member 19 (CYP2C19) small molecule antagonists: luciferase reporter qHTS assay (AID 1671197). Note: nearly all actives have a fitted effect of over 65% in size. Note: potency is the fitted concentration of half-maximal effect. Conditions: P450-Glo CYP2C19 enzyme, luciferin luminescence, 1 h; series mostly up to 115 µM. In outline: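 P450-Glo CYP2C19 screening system; proluciferin substrate; DMSO compound stocks; 10 min RT preincubation; NADPH regeneration, 1 h at 37C; luciferin detection reagent, 20 min RT; luminescence as RLU.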

Assay [3] concerns the target Cytochrome P450 2C9 (Homo sapiens) (UniProt P11712). Briefly: Cytochrome P450 Family 2 Subfamily C Member 9 (CYP2C9) small molecule antagonists: luciferase reporter qHTS assay (AID 1671198). Note: nearly all actives have a fitted effect of over 50% in size. Note: potency is the fitted concentration of half-maximal effect. Conditions: P450-Glo CYP2C9 enzyme assay, luciferin luminescence; series mostly up to 115 µM. In outline: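 CYP2C9 activity was measured with a P450-Glo proluciferin substrate. Enzyme–substrate mix was held with compound for 10 min at room temperature, then NADPH regeneration solution was added for 1 h at 37C. Luciferin product was read as luminescence.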

Assay [4] concerns the target Cytochrome P450 1A2 (Homo sapiens) (UniProt P05177). Nature of the assay: Cytochrome P450 Family 1 Subfamily A Member 2 (CYP1A2) small molecule antagonists: luciferase reporter qHTS assay (AID 1671199). Note: nearly all actives have a fitted effect of over 50% in size. Note: potency is the fitted concentration of half-maximal effect. Particulars: P450-Glo CYP1A2 enzyme, luciferin luminescence, 1 h; series mostly up to 53 µM. The procedure, abridged: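 Room-temperature CYP1A2 reaction with proluciferin substrate: compounds added from DMSO, 10 min preincubation, NADPH regeneration for 1 h. Luciferin detection reagent then added; luminescence recorded as RLU.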

Assay [5] addresses Voltage-gated inwardly rectifying potassium channel KCNH2 (Homo sapiens) (UniProt Q12809). Nature of the assay: Human Ether-a-go-go-Related Gene (hERG) channel small molecule antagonists: fluorescence cell-based qHTS assay (AID 1671200).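 Note: hERG-expressing U2OS cells given a thallium stimulus after FluxOR II dye loading; nearly all actives have a fitted effect of over 50% in size.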 Conditions: hERG-U2OS cells, FluxOR thallium flux fluorescence; series mostly up to 76.8 µM. The procedure, abridged:
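Quantitative HTS in hERG-U2OS cells: thallium entry through the channel reports activity, read as continuous 480/540 nm fluorescence over 2 min after stimulus addition.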

In assay [6] the target is Cytochrome P450 3A4 (Homo sapiens) (UniProt P08684). Nature of the assay: Cytochrome P450 Family 3 Subfamily A Member 4 (CYP3A4) small molecule antagonists: luciferase reporter qHTS assay (AID 1671201). Note: nearly all actives have a fitted effect of over 50% in size. Note: potency is the fitted concentration of half-maximal effect. Particulars: P450-Glo CYP3A4 enzyme, luciferin luminescence, 1 h; series mostly up to 115 µM. The procedure, abridged:
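Inhibition of CYP3A4 is measured as loss of light: the enzyme converts a proluciferin substrate to luciferin, detected luminescently. Reaction ran 1 h at room temperature with NADPH regeneration after a 10 min compound preincubation.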
% is set by controls: 0 for no effect and ±100 for the full control effect.

Cytochrome P450 2C19 (Homo sapiens), sequence (P33261 whole entry, looked up): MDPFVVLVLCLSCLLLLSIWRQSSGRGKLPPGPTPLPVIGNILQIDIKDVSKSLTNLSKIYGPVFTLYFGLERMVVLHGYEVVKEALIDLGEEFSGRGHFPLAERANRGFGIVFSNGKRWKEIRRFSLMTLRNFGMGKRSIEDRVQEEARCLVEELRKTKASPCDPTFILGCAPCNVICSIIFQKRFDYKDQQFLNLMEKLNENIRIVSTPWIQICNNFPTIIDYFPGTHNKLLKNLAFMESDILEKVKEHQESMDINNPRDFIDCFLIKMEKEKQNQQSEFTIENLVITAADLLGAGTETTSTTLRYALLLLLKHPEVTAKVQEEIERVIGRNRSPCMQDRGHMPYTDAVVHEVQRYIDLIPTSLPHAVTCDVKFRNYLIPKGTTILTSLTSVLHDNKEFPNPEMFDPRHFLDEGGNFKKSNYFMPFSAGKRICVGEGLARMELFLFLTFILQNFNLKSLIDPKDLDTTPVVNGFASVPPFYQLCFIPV
Voltage-gated inwardly rectifying potassium channel KCNH2 (Homo sapiens), sequence (Q12809 whole entry, looked up): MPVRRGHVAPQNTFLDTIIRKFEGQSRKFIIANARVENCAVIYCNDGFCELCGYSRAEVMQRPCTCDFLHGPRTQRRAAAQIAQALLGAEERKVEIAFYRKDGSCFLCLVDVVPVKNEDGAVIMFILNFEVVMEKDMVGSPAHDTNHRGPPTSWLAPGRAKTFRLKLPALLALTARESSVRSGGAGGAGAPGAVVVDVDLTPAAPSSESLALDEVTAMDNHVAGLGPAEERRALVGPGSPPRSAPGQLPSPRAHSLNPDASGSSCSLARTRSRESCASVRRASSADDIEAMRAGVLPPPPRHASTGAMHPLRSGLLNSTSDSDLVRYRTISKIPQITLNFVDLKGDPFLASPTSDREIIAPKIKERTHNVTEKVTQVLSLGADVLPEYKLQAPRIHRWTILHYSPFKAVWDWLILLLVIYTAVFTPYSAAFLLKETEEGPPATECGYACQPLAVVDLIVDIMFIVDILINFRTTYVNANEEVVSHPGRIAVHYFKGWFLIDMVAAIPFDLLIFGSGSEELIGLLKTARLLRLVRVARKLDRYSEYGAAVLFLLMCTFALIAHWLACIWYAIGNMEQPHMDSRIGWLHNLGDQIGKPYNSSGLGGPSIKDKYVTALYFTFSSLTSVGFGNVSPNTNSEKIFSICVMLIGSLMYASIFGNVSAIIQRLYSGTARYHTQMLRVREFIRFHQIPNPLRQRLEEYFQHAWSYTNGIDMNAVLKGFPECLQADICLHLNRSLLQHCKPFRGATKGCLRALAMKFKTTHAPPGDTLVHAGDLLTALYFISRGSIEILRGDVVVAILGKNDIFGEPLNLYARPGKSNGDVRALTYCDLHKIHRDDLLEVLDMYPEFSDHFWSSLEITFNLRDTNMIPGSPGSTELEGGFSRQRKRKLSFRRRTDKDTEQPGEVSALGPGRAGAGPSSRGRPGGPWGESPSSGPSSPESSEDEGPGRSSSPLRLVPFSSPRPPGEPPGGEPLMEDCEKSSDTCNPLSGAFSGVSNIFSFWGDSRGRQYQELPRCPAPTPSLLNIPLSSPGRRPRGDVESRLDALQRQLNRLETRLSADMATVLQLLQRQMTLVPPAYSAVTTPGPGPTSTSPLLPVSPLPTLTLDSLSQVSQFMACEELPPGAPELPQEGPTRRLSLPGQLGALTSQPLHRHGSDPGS
Cytochrome P450 3A4 (Homo sapiens), sequence (P08684 whole entry, looked up): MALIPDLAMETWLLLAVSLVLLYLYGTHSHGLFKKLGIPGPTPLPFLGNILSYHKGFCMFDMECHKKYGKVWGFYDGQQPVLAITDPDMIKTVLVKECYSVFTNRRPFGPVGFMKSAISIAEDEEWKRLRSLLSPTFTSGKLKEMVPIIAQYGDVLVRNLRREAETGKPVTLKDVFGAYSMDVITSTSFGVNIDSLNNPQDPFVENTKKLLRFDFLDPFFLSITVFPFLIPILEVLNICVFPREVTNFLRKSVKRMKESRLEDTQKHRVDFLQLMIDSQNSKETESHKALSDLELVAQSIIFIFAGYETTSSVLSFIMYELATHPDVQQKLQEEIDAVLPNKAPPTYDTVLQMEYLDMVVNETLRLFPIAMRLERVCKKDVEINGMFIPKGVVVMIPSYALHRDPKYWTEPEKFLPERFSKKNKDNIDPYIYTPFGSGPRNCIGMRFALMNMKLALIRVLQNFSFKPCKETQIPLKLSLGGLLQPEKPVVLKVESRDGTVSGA
Cytochrome P450 2C9 (Homo sapiens), sequence (P11712 whole entry, looked up): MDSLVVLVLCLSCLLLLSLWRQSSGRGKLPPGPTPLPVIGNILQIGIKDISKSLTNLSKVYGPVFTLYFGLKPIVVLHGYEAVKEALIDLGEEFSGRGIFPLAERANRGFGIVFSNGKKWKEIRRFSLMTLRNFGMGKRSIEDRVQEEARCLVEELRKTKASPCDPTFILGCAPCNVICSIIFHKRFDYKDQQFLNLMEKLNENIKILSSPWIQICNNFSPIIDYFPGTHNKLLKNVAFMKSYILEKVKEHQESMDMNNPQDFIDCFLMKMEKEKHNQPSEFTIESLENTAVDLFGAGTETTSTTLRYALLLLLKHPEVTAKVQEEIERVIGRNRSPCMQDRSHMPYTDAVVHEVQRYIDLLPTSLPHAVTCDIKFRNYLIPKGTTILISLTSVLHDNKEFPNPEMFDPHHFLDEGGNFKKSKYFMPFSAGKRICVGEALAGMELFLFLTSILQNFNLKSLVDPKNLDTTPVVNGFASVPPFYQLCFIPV
Cytochrome P450 2D6 (Homo sapiens), sequence (P10635 whole entry, looked up): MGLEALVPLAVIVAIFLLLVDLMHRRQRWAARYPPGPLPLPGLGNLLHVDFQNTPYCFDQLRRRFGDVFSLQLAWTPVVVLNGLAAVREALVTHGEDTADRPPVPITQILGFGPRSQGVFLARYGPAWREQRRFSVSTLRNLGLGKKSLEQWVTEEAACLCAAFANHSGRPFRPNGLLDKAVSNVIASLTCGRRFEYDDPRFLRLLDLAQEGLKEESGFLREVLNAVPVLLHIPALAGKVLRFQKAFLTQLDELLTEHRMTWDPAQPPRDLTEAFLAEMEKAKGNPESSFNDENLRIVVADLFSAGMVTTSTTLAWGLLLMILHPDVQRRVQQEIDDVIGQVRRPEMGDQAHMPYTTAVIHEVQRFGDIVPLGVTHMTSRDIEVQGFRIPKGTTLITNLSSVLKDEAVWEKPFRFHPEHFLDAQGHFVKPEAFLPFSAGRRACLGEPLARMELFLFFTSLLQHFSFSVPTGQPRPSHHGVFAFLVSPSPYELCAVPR
Cytochrome P450 1A2 (Homo sapiens), sequence (P05177 whole entry, looked up): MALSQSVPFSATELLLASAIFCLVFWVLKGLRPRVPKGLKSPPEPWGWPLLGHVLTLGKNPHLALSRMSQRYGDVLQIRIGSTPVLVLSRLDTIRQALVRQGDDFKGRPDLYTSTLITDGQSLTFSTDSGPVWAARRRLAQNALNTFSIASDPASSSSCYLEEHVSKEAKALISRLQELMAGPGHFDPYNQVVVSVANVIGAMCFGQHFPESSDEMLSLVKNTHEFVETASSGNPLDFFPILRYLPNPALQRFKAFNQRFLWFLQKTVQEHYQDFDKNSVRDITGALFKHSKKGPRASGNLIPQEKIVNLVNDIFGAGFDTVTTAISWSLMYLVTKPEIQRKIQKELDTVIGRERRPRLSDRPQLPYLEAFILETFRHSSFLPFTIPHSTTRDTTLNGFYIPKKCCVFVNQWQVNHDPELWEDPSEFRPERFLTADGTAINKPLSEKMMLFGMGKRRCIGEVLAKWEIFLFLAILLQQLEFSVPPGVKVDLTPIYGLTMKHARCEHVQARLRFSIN

As to `NC(=O)CCCCC1CCSS1` (configuration not stated), the Potency result in assay [1], in assay [2], in assay [3], in assay [4], in assay [5] and in assay [6] was “inactive” each time.
Take `C(=C(c1ccccc1)c1ccccc1)c1ccccc1`: the Potency result in assay [1] and in assay [6] was “inactive” in each case. Also, the values for the Potency in assay [2], in assay [3] and in assay [4] were 5.03 µM (active), 5.03 µM (active) and 35.6 µM (active), respectively.
In the case of `Nc1ncnc2c1ncn2Cc1c(F)cccc1Cl`, the Potency result in assay [1], in assay [2], in assay [3], in assay [4] and in assay [6] was “inactive” each time.
Take `CN1[C@@H]2CC[C@H]1CC(NC(=O)n1c(=O)[nH]c3ccccc31)C2` (some centres not stated): the Potency in assay [1] was 0.776 µM (active). In addition, the Potency result in assay [2], in assay [3], in assay [4] and in assay [6] was “inactive” throughout.
On to `CCCCC=O`, for which the Potency entry in assay [1], in assay [4], in assay [5] and in assay [6] was “inactive” in each case. Besides, the Potency was 71 µM (active) in assay [2] and 79.6 µM (active) in assay [3].
As for `C=CCOc1nc(OCC=C)nc(OCC=C)n1`, the Potency is 39.9 µM (active) in assay [1]; 1.78 µM (active) in assay [2]; 15.9 µM (active) in assay [3]; 6.33 µM (active) in assay [4]; 12.6 µM (active) in assay [6].
With `COC(=O)CCCC(=O)O`, the Potency entry in assay [1], in assay [2], in assay [3], in assay [4] and in assay [6] was “inactive” throughout.
Take `Cc1c(F)cc2c(=O)c(C(=O)O)cn3c2c1CCC3C` (configuration not stated): the Potency entry in assay [1], in assay [2], in assay [3], in assay [4] and in assay [6] was “inactive” in each case.
Consider `CCCCCC[C@@H](CCC)C(=O)O`, for which the Potency entry in assay [1], in assay [2], in assay [4], in assay [5] and in assay [6] was “inactive” throughout. In addition, the Potency in assay [3] is 34.7 µM (active).
`Oc1cc(O)c2c(c1)O[C@H](c1ccc(O)c(O)c1)[C@H](O)C2`: the Potency result in assay [1], in assay [2], in assay [3], in assay [4], in assay [5] and in assay [6] was “inactive” throughout.
`COc1cccc(Br)c1`: the Potency entry in assay [1], in assay [2], in assay [3], in assay [4] and in assay [6] was “inactive” each time.
On to `COc1nc(C)nc(N)n1`, for which the Potency entry in assay [1], in assay [2], in assay [3], in assay [4], in assay [5] and in assay [6] was “inactive” each time.
As for `NCCN1CCNC1=O`, the Potency entry in assay [1], in assay [2], in assay [3], in assay [4], in assay [5] and in assay [6] was “inactive” each time.
As to `CCCCCCC(=O)OCC`, the Potency result in assay [1], in assay [2], in assay [4], in assay [5] and in assay [6] was “inactive” each time. For the same molecule, the Potency in assay [3] was 71 µM (active).
As to `CC1CCN(CCCC(=O)c2ccc(F)cc2)CC1`, the Potency in assay [1] is 0.246 µM (active); in assay [2] it was 34.7 µM (active). In addition, the Potency entry in assay [3], in assay [4] and in assay [6] was “inactive” throughout.
For `CCN(CC)C(=O)c1ccc(O)c(OC)c1`, the Potency entry in assay [1], in assay [2], in assay [3], in assay [4] and in assay [6] was “inactive” throughout.
As to `CC(C)N1C(=O)c2ccccc2C1=O`, the Potency entry in assay [1], in assay [2], in assay [3], in assay [5] and in assay [6] was “inactive” each time. Further, the Potency in assay [4] was 35.6 µM (active).
`NC(N)=NS(=O)(=O)c1ccc(N)cc1`: the Potency entry in assay [1], in assay [2], in assay [3], in assay [4] and in assay [6] was “inactive” each time.
As to `Cc1nc(-c2ccc(OCC(C)C)c(C#N)c2)sc1C(=O)O`, the Potency entry in assay [1], in assay [2], in assay [4] and in assay [6] was “inactive” each time. Also, the Potency in assay [3] is 17.4 µM (active).
`CCO[Si](CCCN=C=O)(OCC)OCC`: the Potency entry in assay [1], in assay [2], in assay [3] and in assay [4] was “inactive” throughout. Also, in assay [6], the Potency is 35.6 µM (active).
Consider `NC(CS)C(=O)O` (configuration not stated), for which the Potency result in assay [1], in assay [2], in assay [3] and in assay [6] was “inactive” throughout. Moreover, in assay [4], the Potency is 17.4 µM (active).
In the case of `CC(C)CCCC(C)CCCC(C)CCCCC(C)CCCC(C)CCCC(C)C` (configuration not stated), the Potency result in assay [1], in assay [2], in assay [3], in assay [4] and in assay [6] was “inactive” each time.
For `CCCC(C)CO` (configuration not stated), the Potency in assay [1] is 79.7 µM (active); in assay [4] it was 35.6 µM (active). For the same molecule, the Potency result in assay [2], in assay [3] and in assay [6] was “inactive” in each case.
`CCCCOCC(C)OCC(C)O` (configuration not stated): the Potency in assay [1] is 29 µM (active). For the same molecule, the Potency entry in assay [2], in assay [3], in assay [4] and in assay [6] was “inactive” each time.
As to `CNC(=O)c1c(I)c(NC(=O)CCCCC(=O)Nc2c(I)c(C(=O)O)c(I)c(C(=O)NC)c2I)c(I)c(C(=O)O)c1I`, the Potency entry in assay [1], in assay [2], in assay [3], in assay [4] and in assay [6] was “inactive” each time.
On to `COCc1ccc(COC)cc1`, for which the Potency result in assay [1], in assay [2], in assay [3], in assay [4] and in assay [6] was “inactive” throughout.
As to `FC(F)(F)C(F)(F)C(F)(F)C(F)(F)C(F)(F)C(F)(F)C(F)(F)C(F)(F)C(F)(F)C(F)(F)F`, the activity change, negative = inhibition in assay [1] is -5% [at 10.5 µM]; in assay [2], -6.18% [at 10.5 µM]; in assay [3], -5.26% [at 10.5 µM]; in assay [4], -15.3% [at 10.5 µM]; in assay [5] it was 1.96% [at 6.97 µM]; in assay [6] it was -3.38% [at 10.5 µM].
As for `Nc1nc2c(ncn2CCC(CO)CO)c(=O)[nH]1`, the Potency entry in assay [1], in assay [2], in assay [3], in assay [4] and in assay [6] was “inactive” in each case.
Turning to `CC(C)(O)Cc1ccccc1`, the Potency result in assay [1], in assay [2], in assay [3], in assay [4], in assay [5] and in assay [6] was “inactive” each time.
As for `CCC(=O)c1cccc(Cl)c1`, the Potency result in assay [1], in assay [2], in assay [3], in assay [4], in assay [5] and in assay [6] was “inactive” throughout.
In the case of `COc1cccc(OC)c1`, the Potency result in assay [1], in assay [2], in assay [3], in assay [4], in assay [5] and in assay [6] was “inactive” in each case.
With `CC(C)(C)C(=O)/C=C/c1ccc(Cl)cc1`, the Potency entry in assay [1] and in assay [6] was “inactive” in each case. For the same molecule, the Potency was 7.96 µM (active) in assay [2], 63.3 µM (active) in assay [3] and 22.4 µM (active) in assay [4].
